These results are taken from PMC4336329 (PLoS ONE, 2015).

SMILES strings stand for the structures. In all, about 310,000 compounds went through this assay and about 14,000 (4.5%) showed an effect of 50% or more. Effects have a minus sign here. The sample as a whole holds a higher share of strong results than the screen did.
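Note: peak tail current of the secondary pulse compared with the same well before compound.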

Chain of human ether-à-go-go-related gene (hERG) potassium channel (Q12809 whole entry, looked up): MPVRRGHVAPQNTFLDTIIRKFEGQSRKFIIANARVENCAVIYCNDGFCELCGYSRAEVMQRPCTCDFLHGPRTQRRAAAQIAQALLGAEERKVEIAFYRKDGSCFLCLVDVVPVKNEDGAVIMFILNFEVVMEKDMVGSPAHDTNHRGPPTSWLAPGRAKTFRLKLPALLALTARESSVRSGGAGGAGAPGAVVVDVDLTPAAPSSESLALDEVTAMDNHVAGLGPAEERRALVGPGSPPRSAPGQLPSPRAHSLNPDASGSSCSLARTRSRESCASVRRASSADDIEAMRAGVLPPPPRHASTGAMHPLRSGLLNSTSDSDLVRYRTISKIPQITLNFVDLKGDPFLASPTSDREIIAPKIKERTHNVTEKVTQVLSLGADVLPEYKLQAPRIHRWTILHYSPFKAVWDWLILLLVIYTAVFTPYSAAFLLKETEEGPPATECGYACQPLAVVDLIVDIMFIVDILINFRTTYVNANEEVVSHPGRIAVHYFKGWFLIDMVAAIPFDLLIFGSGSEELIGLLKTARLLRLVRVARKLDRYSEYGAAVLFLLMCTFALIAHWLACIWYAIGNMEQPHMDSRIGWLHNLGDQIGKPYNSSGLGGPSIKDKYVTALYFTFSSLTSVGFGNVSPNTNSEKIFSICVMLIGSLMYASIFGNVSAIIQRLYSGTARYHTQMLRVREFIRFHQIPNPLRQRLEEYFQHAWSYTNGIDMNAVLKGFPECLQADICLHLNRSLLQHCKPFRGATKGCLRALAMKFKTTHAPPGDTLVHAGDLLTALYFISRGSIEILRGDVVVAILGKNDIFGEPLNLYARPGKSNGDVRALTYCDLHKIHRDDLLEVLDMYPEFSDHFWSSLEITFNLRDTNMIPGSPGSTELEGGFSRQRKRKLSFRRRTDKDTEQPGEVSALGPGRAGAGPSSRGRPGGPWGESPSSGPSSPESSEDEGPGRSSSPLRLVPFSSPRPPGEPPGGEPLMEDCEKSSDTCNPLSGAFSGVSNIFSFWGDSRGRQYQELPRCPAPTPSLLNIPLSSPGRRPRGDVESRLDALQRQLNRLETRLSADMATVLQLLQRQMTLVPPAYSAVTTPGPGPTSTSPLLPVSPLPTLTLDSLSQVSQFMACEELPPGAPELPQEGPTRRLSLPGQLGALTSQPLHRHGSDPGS

This experiment has as its target human ether-à-go-go-related gene (hERG) potassium channel (human, UniProt Q12809). The experiment in a line: primary screen, population patch clamp on CHO cells stably expressing hERG; higher = less effect of the substance.
On to `CCC(=NCCc1c(C)[nH]c2ccccc12)C1=C(O)CC(c2ccccc2)CC1=O` (stereo not drawn), for which the “hERG current change (%, negative = inhibition) at 10uM” value is given as 6.02%.

In the case of `COc1ccccc1-c1ccc(=O)n(CC(=O)NC2CCc3ccccc32)n1` (stereo not drawn), the “hERG current change (%, negative = inhibition) at 10uM” value is 5.88%.

As to `O=C(CCC1CCCC1)N1CCC(N2CCCCCC2)CC1.O=C(O)C(=O)O`, the “hERG current change (%, negative = inhibition) at 10uM” value is -29.9%. The result for `CCN1CCN(CCn2c(=S)[nH]c3ccccc3c2=O)CC1` reads -10.5%; that for `O=C(NC1CCCc2ccccc21)C1CCN(c2c3c(nc4ncnn24)CCC3)CC1` (stereo not drawn), -31.3%. Next, `CC(CS(=O)(=O)c1ccc2c(c1)NC(=O)CS2)C(=O)N1CCN(c2cccc(Cl)c2)CC1` (stereo not drawn): -52.1%; `COc1ccc(CNCC(O)(c2ccccc2)c2ccc(Cl)cc2)cc1` (stereo not drawn): -68.8%; `Cc1ccc(OCc2cc(C(=O)N3CC4C[C@@H]5CC3C[C@H](C4)C5)no2)cc1C`: 15.7%. The result for `CCOC(=O)C1CCN(C(=O)c2ccc(OCC(=O)Nc3cccc(C(F)(F)F)c3)cc2)CC1` reads -55.5%.

For `CC(=O)N1CCC(=NNc2ncc(C(F)(F)F)cc2Cl)CC1`, the “hERG current change (%, negative = inhibition) at 10uM” value was 2.73%. Consider `COc1ccc(S(=O)(=O)N2CCC3(CC2)CC(=O)c2ccccc2O3)cc1C`, for which the “hERG current change (%, negative = inhibition) at 10uM” value is -3.6%.

For the compound `COc1cc(OC)cc(-c2nnc(SCC(=O)N3c4ccccc4Sc4ccccc43)o2)c1`, the “hERG current change (%, negative = inhibition) at 10uM” value was 15.3%. The result for `COc1ccc([C@H]2CC(=O)C=C(c3ccc(OC)nc3)C2)cc1` reads 14.2%; that for `CC(C)(C)c1nn(-c2ccccc2)c2[nH]c(=O)c(CNCc3ccc4c(c3)OCO4)cc12`, -17.9%. The result for `CC[C@@H]1[C@H]2CCCC(=O)N3CC[C@@H](C[C@@H]1Nc1ccccc1)[C@@H]23` reads -3.88%; that for `Cl.OC(COCc1ccccc1)CN1CCCC1` (stereo not drawn), -6.03%; that for `COCCNC(=O)CSc1ncnc2sc(-c3ccccc3)cc12`, 2.83%. The result for `Cc1ccccc1/C=C/C(=O)NCC(=O)N1CCC(N(C)C2CCCCC2C)CC1` (stereo not drawn) reads -72.1%; that for `O=C(CN1CCN(Cc2ccc(Cl)cc2)CC1)N1CCc2ccccc21`, -67.5%.

Regarding `CCc1cc(=O)oc2cc(C)cc(OC(C)C(=O)NCCN3CCOCC3)c12` (stereo not drawn), the “hERG current change (%, negative = inhibition) at 10uM” value was 4.16%. With `CC(C)NC(=O)CN1C(=O)C(=O)c2ccccc21`, the “hERG current change (%, negative = inhibition) at 10uM” value is reported as -9.78%. Next, `O=C(CN1CCN(S(=O)(=O)N2CCCCC2)CC1)Nc1cc(Cl)cc(Cl)c1`: -32.5%; `Cc1oc(-c2ccccc2F)nc1CS(=O)(=O)CC(=O)N1CCc2ccccc21`: 12.4%; `CCOc1ccc(OCCOc2cccc(C(F)(F)F)c2)cc1`: 9.77%. As for `C=CCNC(=O)c1cc2c(=O)n3cc(C)ccc3nc2nc1NCC1CCCO1` (stereo not drawn), the “hERG current change (%, negative = inhibition) at 10uM” value was -73%. The result for `COc1ccc(-c2nc3cccc(C)n3c2NCC2CCCO2)cc1O.Cl` (stereo not drawn) reads -5.6%; that for `O=C(Cn1c(=O)cnc2ccccc21)N1CCCc2ccccc21`, 10.8%; that for `Cc1ccc(NC(=S)N2CCC(O)CC2)c(C)c1`, 16.3%. Next, `O=C(N1CCOCC1)N1CCC(c2nc(-c3ccc(S(=O)(=O)N4CCOCC4)cc3)no2)CC1`: -2.07%; `CCOC(=O)C1CCN(C(=O)C2CCC(=O)N(CC3CCCCC3)C2)CC1` (stereo not drawn): 0.313%; `CCSc1nnc2c(n1)OC1(CCCC1)Nc1ccccc1-2`: 2.61%. The result for `CS(=O)(=O)N(Cc1ccccc1)c1ccc(C(=O)NCCSCc2ccco2)cc1` reads -18%.

For `COc1ccc(C(=O)CC(=O)Nc2ccc([N+](=O)[O-])cc2)cc1`, the “hERG current change (%, negative = inhibition) at 10uM” value was -1.39%.

On to `CCCOc1ccc(OCCN2CCCC(C)C2)cc1.O=C(O)C(=O)O` (stereo not drawn), for which the “hERG current change (%, negative = inhibition) at 10uM” value is reported as -52.2%. Next, `C[Se]C[C@@H](N)C(=O)O.Cl`: 12.3%; `COc1cc(C)ccc1OCCOCCOc1ccccc1[N+](=O)[O-]`: -29.5%; `CCN1CCN(c2ccc(S(=O)(=O)N3CCCCC3)cc2NC(=O)c2cccc(Cl)c2)CC1`: -34.6%. Next, `Clc1ccc(SCCCCn2ccnc2)cc1`: -53%; `Nc1cc(=O)[nH]c(N2CCN(c3ccccc3)CC2)n1`: 24.2%; `CC(C)NC(=O)CN1CCN(Cc2nc(-c3cccs3)no2)CC1`: 19.9%. The result for `CCCn1c2ccccc2c2cnn(CC(=O)N3CCOCC3)c(=O)c21` reads -13.7%; that for `CSc1ccc(C2NC(=O)c3ccccc3N2)cc1` (stereo not drawn), 5.54%.

Consider `CN(CCc1ccccc1)C1CCCN(C(=O)Cn2cccn2)C1` (stereo not drawn), for which the “hERG current change (%, negative = inhibition) at 10uM” value came out at -1.49%. Next, `Cc1ccc(NC(=S)N(CCCN2CCOCC2)Cc2cccs2)c(C)c1`: -11.7%. Take `CCOc1ccccc1N(CC(=O)NC(C)(C)C)C(=O)Cn1nnc(-c2ccc(C)o2)n1`: the “hERG current change (%, negative = inhibition) at 10uM” value is -16%.

In the case of `Cc1ccc2cc3cc(C(=O)N4CC(C)CC(C)C4)oc3nc2c1` (stereo not drawn), the “hERG current change (%, negative = inhibition) at 10uM” value was 1.38%. The result for `CC(C)OCCCNC(=O)c1cn(C)c2ccc(S(=O)(=O)N(C)C3CCCCC3)cc2c1=O` reads -22%; that for `O=S(=O)(c1ccccc1)c1nc(-c2cccs2)oc1NCCCn1ccnc1`, -75.1%. `Cc1cccc(Oc2ccc(N)cc2)c1`: the “hERG current change (%, negative = inhibition) at 10uM” value is given as -12%. Next, `O=C(NCc1ccccc1F)C1CCCN(S(=O)(=O)c2ccc(-n3cnnn3)cc2)C1` (stereo not drawn): -1.94%; `CCOC(=O)C1=C(C)N(CC)C(=S)NC1c1ccc(Cl)cc1` (stereo not drawn): -9.13%; `CN1CCN(Cc2cc(=O)oc3ccc(Cl)cc23)CC1`: -16.7%. The result for `Cc1cc(NC(=O)COC(=O)C2CCCN2C(=O)c2cccs2)no1` (stereo not drawn) reads -4.36%. `COc1ccc(C(=O)C[n+]2cccc(C)c2)cc1.[Br-]`: the “hERG current change (%, negative = inhibition) at 10uM” value is listed as 13%. With `CCCNC(=O)CNC(=S)N(Cc1ccccc1F)C1CCCCC1`, the “hERG current change (%, negative = inhibition) at 10uM” value was -10.8%. Next, `CCC(CC)C(=O)Nc1ccncc1`: 23.9%; `CC1CN(CCOCCSc2ccc(Cl)cc2)CC(C)O1.O=C(O)C(=O)O` (stereo not drawn): -23.3%; `COc1ccc(C2C(=O)N(C3CCCCC3)CC(=O)N2C2CCCC2)cc1` (stereo not drawn): -12.1%. Next, `N#Cc1ccccc1CSc1nc(N2CCCCC2)nc(N2CCCCC2)n1`: 5.79%; `COc1ccc(C2C(C#N)=C(N)N(c3sc4c(c3C#N)CCCC4)C3=C2C(=O)CC(C)(C)C3)cc1` (stereo not drawn): -2.99%; `CC1CC(C)CN(c2ncnc3c2cnn3-c2ccc(Cl)cc2)C1` (stereo not drawn): 3.17%. The result for `O=C(Nc1cc([N+](=O)[O-])ccc1N1CCCC1)c1ccccc1` reads -33.3%; that for `CCn1c(COc2ccccc2C)nnc1SCC(=O)OC`, -9.68%. Consider `O=C(NCc1ccccn1)c1cc(-c2ccncc2)nc2ccccc12`, for which the “hERG current change (%, negative = inhibition) at 10uM” value was -25.6%. Next, `CCOC(=O)c1c(NC(=O)CN2CCN(C)CC2)sc(C(=O)Nc2ccccc2)c1C`: -58.9%; `COc1ccc(CCNC(=O)C2CC2)cc1`: 0.64%; `COc1ccc(CNC(=O)C2(CC3CC(c4ccccc4)=NO3)CCN(C(=O)CCCCCBr)CC2)cc1` (stereo not drawn): -76.9%. The result for `CN1C(C(=O)NCc2ccco2)CC2Cn3c(nc4cc(Cl)c(Cl)cc43)C21` (stereo not drawn) reads -43.2%. The result for `CC(C)CC(=O)N1CCN(Cc2cccc(Cl)c2)CC1` reads 7.42%; that for `CC1CCN(CC(=O)Nc2nccs2)CC1`, 13.6%. In the case of `C=CCc1cc(Cl)ccc1OCCCNC(C)CC.O=C(O)C(=O)O` (stereo not drawn), the “hERG current change (%, negative = inhibition) at 10uM” value is -55.7%. The result for `CN(C)c1ccc(/C=N/NC(=O)CCC(=O)NCc2ccccc2)cc1` reads 11.3%. For the compound `COc1ccccc1-c1cc(C(=O)NCc2ccc(Cl)cc2)no1`, the “hERG current change (%, negative = inhibition) at 10uM” value is 3.64%. The result for `CCC(C)(C)n1nnnc1C(C(C)C)N1CCN(C(=O)c2ccco2)CC1` (stereo not drawn) reads -29.7%. For `Cc1cc(N/N=C/c2ccc(O)cc2)c2cccc(C)c2n1`, the “hERG current change (%, negative = inhibition) at 10uM” value is recorded as -51.6%.

As to `Cc1ncc(CN2CCC(CO)(CCc3ccccc3)CC2)s1`, the “hERG current change (%, negative = inhibition) at 10uM” value is reported as -60.4%. With `O=C(O)CCc1nn2c3ccccc3nc2n(Cc2ccccc2)c1=O`, the “hERG current change (%, negative = inhibition) at 10uM” value is on record as 36.2%. The result for `Cc1ccc2c(c1)N(C(=O)CCC(=O)NCCN1CCOCC1)CCO2` reads -5.63%. The result for `Cc1ccccc1OC1CCN(C(=O)C2CCC(=O)N(C3CCCC3)C2)CC1` (stereo not drawn) reads 3.16%; that for `O=C(NC1CC(=O)N(c2ccccc2)C1)N1CCN(C(=O)c2ccco2)CC1` (stereo not drawn), -5.77%; that for `CCC(CC)C(=O)NC12CC3CC(CC(C3)C1)C2`, 5.15%.

For the compound `COc1ccc(Cl)cc1NC(=O)C1CCCN(c2ncnc3c2nc2n3CCCCC2)C1` (stereo not drawn), the “hERG current change (%, negative = inhibition) at 10uM” value is -37.6%.

Take `COc1cc(C(=O)Nc2nc3ccc4nc(C)sc4c3s2)cc(OC)c1OC`: the “hERG current change (%, negative = inhibition) at 10uM” value is recorded as -5.34%.

As for `O=C(NCc1cccnc1)c1cccnc1-c1nc2ccccc2s1`, the “hERG current change (%, negative = inhibition) at 10uM” value was -14%. For the compound `O=C(/C=C/c1ccc(Br)cc1)NCCCn1ccnc1`, the “hERG current change (%, negative = inhibition) at 10uM” value is recorded as -57%. The result for `O=C(NCc1cccc(Cl)c1)c1ccc2c(c1)OCO2` reads 0.973%; that for `CCO.Cn1c2c(c(=O)n(C)c1=O)C1(C(=O)Nc3ccccc31)C(C#N)=C(N)O2` (stereo not drawn), 8.3%. Next, `COCCNc1nc(-c2ccccc2)nc2ccccc12.Cl`: -32.5%; `Cc1c(/C=N/NC(=O)c2cc(Br)ccc2O)c(=O)n(C)c(=O)n1C`: 3.23%; `COc1ccc(Cl)cc1Nc1nc(C)cc(C)c1C(N)=O`: 14.3%. As to `CCCn1c2ccccc2c2cnn(CC(=O)NC3CCN(Cc4ccccc4)CC3)c(=O)c21`, the “hERG current change (%, negative = inhibition) at 10uM” value was -55.1%. The result for `CSc1ccc(/C=N/n2c(C3CCCCC3)n[nH]c2=S)cc1` reads 21.9%; that for `O=C(c1ccco1)N1CCN(c2nc3ccsc3c(=O)s2)CC1`, -79%; that for `CCC(C(=O)Nc1cc(C)cc(C)n1)c1ccccc1` (stereo not drawn), -23.6%. Next, `O=C(CN1CCN(S(=O)(=O)N2CCCCCC2)CC1)Nc1ccc(F)cc1`: -74.9%.

In the case of `CN(CC(O)COc1ccccc1F)C1CCCCC1.Cl` (stereo not drawn), the “hERG current change (%, negative = inhibition) at 10uM” value was determined as 2.08%.
